Calls of active or inactive are those of the source. Rule for the calls: active = hit-call score of the fitted dose curve at least 0.9, where 1 is the maximum; inconclusive = response in the unintended direction; inactive = score below 0.9.
The compounds below were run against Estrogen receptor (Homo sapiens) (UniProt P03372) (assay: OT_ERa_GFPERaERE_0120: Odyssey Thera (OT) 2-hour HeLa Transcription Induction Assay for Estrogen Receptor (AID 2283382)).
Method: OT_ERa_GFPERaERE_0120 is a cell-based, single-readout assay that uses HeLa, a human cervix cell line, with measurements taken at 2 hours after chemical dosing in a 384-well plate.OT_ERa_GFPERaERE_0120 is one of one assay component(s) measured or calculated from the OT_ERa_GFPERaERE_0120 assay. It is designed to make measurements of fluorescent protein induction, a form of inducible reporter, as detected with optical microscopy: fluorescence microscopy signals by Microscopy technology.Data from the assay component OT_ERa_GFPERaERE_0120 was analyzed into 1 assay endpoint. This assay endpoint, OT_ERa_EREGFP_0120, was analyzed in the positive analysis fitting direction relative to DMSO as the negative control and baseline of activity. Using a type of inducible reporter, measures of receptor for gain-of-signal activity can be used to understand the reporter gene at the pathway-level as they relate to the gene ESR1. Furthermore, this assay endpoint can be referred to as a primary readout, because the performed assay has only produced 1 assay endpoint. To generalize the intended target to other relatable targets, this assay endpoint is annotated to the nuclear receptor intended target family, where the subfamily is steroidal.
All assay endpoints are quantified using high content image analysis algorithms.

Estrogen receptor (Homo sapiens), sequence (P03372 whole entry, looked up): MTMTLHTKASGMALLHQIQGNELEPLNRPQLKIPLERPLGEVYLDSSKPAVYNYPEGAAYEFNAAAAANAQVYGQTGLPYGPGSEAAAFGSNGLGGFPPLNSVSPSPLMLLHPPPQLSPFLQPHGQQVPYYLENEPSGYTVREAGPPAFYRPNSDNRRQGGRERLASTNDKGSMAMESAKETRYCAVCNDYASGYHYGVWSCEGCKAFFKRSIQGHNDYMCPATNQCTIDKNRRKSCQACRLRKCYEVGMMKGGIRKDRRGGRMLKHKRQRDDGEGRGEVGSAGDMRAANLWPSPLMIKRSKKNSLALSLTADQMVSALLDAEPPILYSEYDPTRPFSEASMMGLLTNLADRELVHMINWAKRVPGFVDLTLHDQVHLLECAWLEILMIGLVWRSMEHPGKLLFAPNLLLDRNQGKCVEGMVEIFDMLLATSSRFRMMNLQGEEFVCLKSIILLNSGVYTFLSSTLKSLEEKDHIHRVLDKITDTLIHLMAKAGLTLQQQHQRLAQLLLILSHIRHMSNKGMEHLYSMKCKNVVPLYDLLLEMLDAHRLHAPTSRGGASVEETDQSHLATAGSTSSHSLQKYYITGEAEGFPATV

Compound	outcome	AC50
CC=C1CC2C=CC1C2 (stereo not given)	inactive	–
CCCCCCC1(C)CCC(=O)O1 (stereo not given)	inactive	–
Oc1ccc(Cl)cc1Cc1cc(Cl)ccc1O	inactive	–
NC(CO)(CO)CO	inactive	–
OC1CCCC1	inactive	–
CCO[Si](C)(OCC)OCC	inactive	–
O=C(c1ccccc1)C1CCC1	inactive	–
CCCCCCCCCCCCCOP(=O)(O)O	inactive	–
O=C(O)CCCC[C@@H]1SC[C@@H]2NC(=O)N[C@@H]21	inactive	–
CC(C)(C)c1ccc(N)cc1	inactive	–
OC1CCCCCCCCCCC1	inactive	–
CC(C)=CCC[C@H](C)CCO	inactive	–
CCCCCCCCCCOS(=O)(=O)O	inactive	–
CC(=O)[C@H]1[C@H](C#N)C[C@H]2[C@@H]3CC=C4C[C@@H](O)CC[C@]4(C)[C@H]3CC[C@@]21C	inactive	–
CCOC(=O)CC	inactive	–
Cc1cc(C)c(C(=O)O)c(C)c1	–	94.2 µM (active)
CNC(=S)NN	inactive	–
CC(CC=O)CCCC(C)(C)O (stereo not given)	inactive	–
CC/C=C\C/C=C\C/C=C\CCCCCCCC(=O)O	inactive	–
CCCCCCCC/C=C\CCCCCCCC(=O)OCCO	inactive	–

Compound	outcome	AC50
NC(=O)N=NC(N)=O	–	12.1 µM (active)
CC(C)(C)c1ccc(-c2ccc(C(C)(C)C)cc2)cc1	inactive	–
CC1=CC[C@H]2C[C@@H]1C2(C)C	–	93.6 µM (active)
CCCCC/C=C\C/C=C\CCCCCCCC(=O)OC	inactive	–
COC(=O)c1c(C)cc(O)c(C)c1O	inactive	–
Cc1ccc(C(C)(C)C)cc1	inactive	–
CCCc1ccc(OC)cc1	inactive	–
NC(=O)c1ccccc1O	inactive	–
Cc1cc(C)c(C)cc1C	inactive	–
CCCCCCCC[N+](C)(CCCCCCCC)CCCCCCCC	–	12.4 µM (active)
c1c[nH]cn1	inactive	–
CC1=NN(c2cc(S(=O)(=O)O)ccc2Cl)C(=O)C1N=Nc1ccccc1 (stereo not given)	inactive	–
CCCCCCCCO[C@@H]1O[C@H](CO)[C@@H](O)[C@H](O)[C@H]1O	inactive	–
Cc1ccc(N/N=c2\c(=O)cc/c(=N/Nc3ccc(S(=O)(=O)O)cc3)c2=O)c(C)c1	inactive	–
CCCCCCCOC(=O)CCC	inactive	–
CCCCOCCOC(=O)COc1nc(Cl)c(Cl)cc1Cl	inactive	–
CC(=O)OC(C)C	inactive	–
O=C(C(Cl)Cl)N1CCOC12CCCCC2	inactive	–
O=c1cc(-c2ccccc2)oc2ccccc12	inactive	–
CC(C)C1=CC2=CC[C@@H]3[C@](C)(CCC[C@@]3(C)C(=O)O)[C@H]2CC1	inactive	–
